Results published in PubChem BioAssay (Tox21).
Activity calls are given as the source filed them. Entries that show only a call come without a potency. Calls come from the whole dose curve.

Experiment: G protein-coupled receptor (GPCR) small molecule agonists, calcium flux assay: HEK293 wild type cell line counter screen (AID 1920065)
Conditions: HEK293 WT calcium flux, fluorescence, agonist mode; series mostly up to 57.6 µM
In short: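 Wild-type HEK293 cells plated 18 h, loaded with calcium dye 1 h at 37 C, then compounds added in agonist mode (ATP as positive control). Kinetic fluorescence Ex/Em 480/540 recorded 3 min at 1 sec intervals; 15 concentrations, triplicate.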
Potency is the fitted concentration of half-maximal effect.

SMILES	Potency
CO[C@@H]1[C@@H](OC)[C@H](C)[C@@](O)(CC(=O)O)O[C@H]1[C@H](C)[C@H]1O[C@@]2(CC[C@@](C)([C@H]3CC[C@@](C)([C@@H]4O[C@@H]([C@H]5O[C@](C)(O)[C@H](C)C[C@@H]5C)C[C@@H]4OC4C[C@H](OC)[C@@H](OC)[C@H](C)O4)O3)O2)C[C@H](O)[C@H]1C (stereo not given in full)	inactive
O=Cc1ccc(O)c(O)c1O	inactive
c1ccc2sc(SN3CCOCC3)nc2c1	inactive
O=C(O)Cc1ccc(Cl)cc1Cl	inactive
Cc1ccc([N+](=O)[O-])c(N)c1	inactive
CCN(CC)c1ccc2c(-c3ccccc3C(=O)O)c3ccc(=[N+](CC)CC)cc-3oc2c1	34.7 µM (active)
CCCCCCCCCC(C)C=O (stereo not given)	inactive
CCC(Cl)CCC(Cl)C(Cl)CC(Cl)C(Cl)C(Cl)CCl (stereo not given)	inactive
CCOc1ccc(NC(C)=O)cc1N	inactive
OC[C@H]1O[C@@H](OCCc2ccc(O)cc2)[C@H](O)[C@@H](O)[C@@H]1O	inactive
CCc1ccc2c(c1)C(=O)c1ccccc1C2=O	inactive
CC(C)c1cccc(C(C)C)c1NC(=O)NS(=O)(=O)c1cc(C(C)(C)O)co1	inactive
[Cl][Au]([Cl])[Cl]	inactive
CCc1oc2ccccc2c1C(=O)c1cc(I)c(O)c(I)c1	inactive
C=C[Si]1(C)O[Si](C)(C=C)O[Si](C)(C=C)O[Si](C)(C=C)O1 (stereo not given)	inactive
CC1=CCC(C(C)C)C=C1 (stereo not given)	inactive
Oc1ccc(N=Nc2ccccc2)cc1	inactive
Cc1ccc(Cl)cc1N	inactive
Oc1ccc(Cc2ccccc2)cc1	inactive
Cc1cc(-c2ccc(N=Nc3cc(S(=O)(=O)O)c4ccccc4c3N)c(C)c2)ccc1N=Nc1cc(S(=O)(=O)O)c2ccccc2c1N	inactive

SMILES	Potency
CC[C@]12CCCN3CCc4c(n(c5ccccc45)C(=O)C1)[C@@H]32	inactive
c1ccc2occc2c1	inactive
C=CCCCCCC	inactive
COC(=O)/C=C(\C)CCC=C(C)C	inactive
CCN(CCC#N)c1ccc(N=Nc2c(Cl)cc([N+](=O)[O-])cc2Cl)cc1	inactive
CCCCCC[C@@H](O)C/C=C\CCCCCCCC(=O)OC	inactive
N=C(N)N	inactive
NCCN1CCOCC1	inactive
O=C(c1ccccc1)c1cc(Cl)ccc1O	inactive
O=C(O)C(=O)Cc1ccccc1	inactive
NCCc1cnc[nH]1	inactive
CC/C=C1/OC(=O)c2ccccc21	inactive
O=C1c2ccccc2C(=O)c2c(Cl)cccc21	inactive
COC(=O)CCCCCCCC(=O)OC	inactive
OCCN1CCN(CCO)CC1	inactive
CC/C=C\CCCCCO	inactive
O=C(NOCC1CC1)c1ccc(F)c(F)c1Nc1ccc(I)cc1Cl	inactive
c1ccc(-c2nc3ccccc3[nH]2)cc1	inactive
CC(=O)Nc1cccc(N)c1	inactive
COc1ccc(C2CNC(=O)C2)cc1OC1CCCC1 (stereo not given)	inactive
